Measured values published in the supplement of paper PMC10849652.
Of roughly 7,900 targets only a part is listed; those with a hit were picked by preference. About 0.6% of all pairs of compound and target were hits. A number with no mark means an inactive call.

Columns and labels:
Assay in all cases: log2 fold change, soluble protein after heating vs DMSO (PISA); higher = thermal stabilisation; K562 cells, 10 uM, 30 min; active = over 0.2 and 3.5 SD of the protein, either way, in both replicates (recomputed)
[1] = compound: NC(=O)Nc1cc(-c2cccc(F)c2)sc1C(=O)N[C@H]1CCCNC1
How it was run: (§1)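 Soluble protein was quantified by TMTpro 16plex LC-MS/MS after channel sums were equalised. It was obtained as the supernatant after 21,000xg for 90 min from pooled aliquots of K562 cells (2×10^6 cells/mL, 10 μM compound, 30 min) heated for 3 min across 48°C-58°C and extracted in PBS with 0.5% NP-40 at 4°C. Thermal stability values are relative to control samples and come from duplicates. They are given as log2 fold changes.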

[2] = compound: NC(=O)c1cnc(N[C@@H]2CCCC[C@@H]2N)nc1Nc1cccc(-n2nccn2)c1
How it was run: as §1

[3] = compound: NC1(c2ccc(-c3nc4ccn5c(=O)[nH]nc5c4cc3-c3ccccc3)cc2)CCC1
How it was run: as §1

[4] = compound: NCC(=O)Nc1ccc(-n2nc(C(F)(F)F)cc2-c2ccc3c(ccc4ccccc43)c2)cc1
How it was run: as §1

entinostat = compound: Nc1ccccc1NC(=O)c1ccc(CNC(=O)OCc2cccnc2)cc1 [entinostat]
How it was run: as §1

vorinostat = compound: O=C(CCCCCCC(=O)Nc1ccccc1)NO [vorinostat]
How it was run: as §1

citarinostat = compound: O=C(CCCCCCNC(=O)c1cnc(N(c2ccccc2)c2ccccc2Cl)nc1)NO [citarinostat]
How it was run: as §1

silmitasertib = compound: O=C(O)c1ccc2c(c1)nc(Nc1cccc(Cl)c1)c1ccncc12 [silmitasertib]
How it was run: as §1

[5] = compound: O=C1NC(=O)C(c2cnc3ccccn23)=C1c1cn2c3c(cc(F)cc13)CN(C(=O)N1CCCCC1)CC2
How it was run: as §1

[6] = compound: c1cc(OCCN2CCCCC2)cc(-c2n[nH]c3ccc(-c4nnc[nH]4)cc23)c1
How it was run: as §1

entospletinib = compound: c1cn2cc(-c3ccc4cn[nH]c4c3)nc(Nc3ccc(N4CCOCC4)cc3)c2n1 [entospletinib]
How it was run: as §1

Chain of UniProt Q9ULX6 (Q9ULX6 whole entry, looked up): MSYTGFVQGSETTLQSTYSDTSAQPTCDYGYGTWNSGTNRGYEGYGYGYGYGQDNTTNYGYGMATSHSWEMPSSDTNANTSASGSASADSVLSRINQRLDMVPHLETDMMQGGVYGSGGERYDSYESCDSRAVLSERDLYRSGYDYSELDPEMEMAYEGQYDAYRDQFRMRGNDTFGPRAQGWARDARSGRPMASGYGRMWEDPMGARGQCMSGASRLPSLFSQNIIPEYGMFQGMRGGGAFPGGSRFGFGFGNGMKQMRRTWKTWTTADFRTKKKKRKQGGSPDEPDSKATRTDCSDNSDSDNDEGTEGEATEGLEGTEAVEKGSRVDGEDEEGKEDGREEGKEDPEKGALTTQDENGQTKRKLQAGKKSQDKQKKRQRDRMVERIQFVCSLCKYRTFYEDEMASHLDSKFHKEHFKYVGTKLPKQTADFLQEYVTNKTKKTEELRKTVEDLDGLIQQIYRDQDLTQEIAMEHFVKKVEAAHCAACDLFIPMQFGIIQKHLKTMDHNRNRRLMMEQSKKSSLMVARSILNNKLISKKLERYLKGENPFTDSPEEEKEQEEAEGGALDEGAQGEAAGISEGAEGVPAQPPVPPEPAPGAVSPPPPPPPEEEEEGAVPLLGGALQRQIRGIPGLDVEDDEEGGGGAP
Chain of UniProt Q15059 (Q15059 whole entry, looked up): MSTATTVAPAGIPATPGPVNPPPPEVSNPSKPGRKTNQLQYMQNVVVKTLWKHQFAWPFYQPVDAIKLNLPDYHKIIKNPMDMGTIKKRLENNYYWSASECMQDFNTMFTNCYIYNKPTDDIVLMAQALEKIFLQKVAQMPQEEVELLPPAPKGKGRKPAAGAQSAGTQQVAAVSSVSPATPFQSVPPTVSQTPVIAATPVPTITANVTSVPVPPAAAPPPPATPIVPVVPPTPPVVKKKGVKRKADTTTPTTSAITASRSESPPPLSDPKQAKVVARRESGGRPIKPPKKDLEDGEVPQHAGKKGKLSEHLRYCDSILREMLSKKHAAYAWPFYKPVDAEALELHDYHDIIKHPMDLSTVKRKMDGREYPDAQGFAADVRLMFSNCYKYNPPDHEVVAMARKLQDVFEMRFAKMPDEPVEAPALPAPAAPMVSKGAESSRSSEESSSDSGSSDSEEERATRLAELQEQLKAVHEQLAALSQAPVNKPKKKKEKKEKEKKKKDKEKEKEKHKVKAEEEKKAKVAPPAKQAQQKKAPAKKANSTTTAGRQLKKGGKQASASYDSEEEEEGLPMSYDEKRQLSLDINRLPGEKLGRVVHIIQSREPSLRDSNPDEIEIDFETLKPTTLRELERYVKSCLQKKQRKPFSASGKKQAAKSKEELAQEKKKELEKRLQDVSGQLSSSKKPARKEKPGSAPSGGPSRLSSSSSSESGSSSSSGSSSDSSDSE
Chain of UniProt Q9Y3D8 (Q9Y3D8 whole entry, looked up): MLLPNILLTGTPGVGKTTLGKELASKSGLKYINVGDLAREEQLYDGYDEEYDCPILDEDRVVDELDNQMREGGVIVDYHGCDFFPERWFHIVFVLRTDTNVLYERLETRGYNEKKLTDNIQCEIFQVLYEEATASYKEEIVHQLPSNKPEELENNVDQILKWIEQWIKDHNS
Chain of UniProt Q8WV93 (Q8WV93 whole entry, looked up): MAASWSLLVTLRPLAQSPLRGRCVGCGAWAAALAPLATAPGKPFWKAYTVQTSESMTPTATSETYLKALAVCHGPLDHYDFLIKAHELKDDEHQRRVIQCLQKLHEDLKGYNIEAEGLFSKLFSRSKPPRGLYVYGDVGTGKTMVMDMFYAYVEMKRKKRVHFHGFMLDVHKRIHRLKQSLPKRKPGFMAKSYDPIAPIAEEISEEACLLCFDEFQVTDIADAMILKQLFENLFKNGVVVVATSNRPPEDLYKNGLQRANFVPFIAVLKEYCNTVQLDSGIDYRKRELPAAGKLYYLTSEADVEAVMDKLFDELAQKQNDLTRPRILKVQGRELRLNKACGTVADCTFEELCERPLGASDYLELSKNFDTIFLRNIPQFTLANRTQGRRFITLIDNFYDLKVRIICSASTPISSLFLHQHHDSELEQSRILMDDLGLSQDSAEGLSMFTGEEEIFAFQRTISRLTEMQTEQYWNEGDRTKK
Chain of UniProt P00966 (P00966 whole entry, looked up): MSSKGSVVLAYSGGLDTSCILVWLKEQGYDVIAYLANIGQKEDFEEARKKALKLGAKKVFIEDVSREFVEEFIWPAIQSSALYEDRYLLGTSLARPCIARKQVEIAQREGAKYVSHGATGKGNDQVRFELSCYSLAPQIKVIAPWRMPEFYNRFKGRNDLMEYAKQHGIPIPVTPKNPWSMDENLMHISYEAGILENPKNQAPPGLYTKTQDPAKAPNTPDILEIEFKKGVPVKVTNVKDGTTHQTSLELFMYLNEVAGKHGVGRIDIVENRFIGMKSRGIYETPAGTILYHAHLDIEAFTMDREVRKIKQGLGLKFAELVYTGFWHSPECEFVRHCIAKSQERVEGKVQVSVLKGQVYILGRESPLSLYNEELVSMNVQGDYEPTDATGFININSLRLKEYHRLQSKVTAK
Chain of UniProt Q9Y6E2 (Q9Y6E2 whole entry, looked up): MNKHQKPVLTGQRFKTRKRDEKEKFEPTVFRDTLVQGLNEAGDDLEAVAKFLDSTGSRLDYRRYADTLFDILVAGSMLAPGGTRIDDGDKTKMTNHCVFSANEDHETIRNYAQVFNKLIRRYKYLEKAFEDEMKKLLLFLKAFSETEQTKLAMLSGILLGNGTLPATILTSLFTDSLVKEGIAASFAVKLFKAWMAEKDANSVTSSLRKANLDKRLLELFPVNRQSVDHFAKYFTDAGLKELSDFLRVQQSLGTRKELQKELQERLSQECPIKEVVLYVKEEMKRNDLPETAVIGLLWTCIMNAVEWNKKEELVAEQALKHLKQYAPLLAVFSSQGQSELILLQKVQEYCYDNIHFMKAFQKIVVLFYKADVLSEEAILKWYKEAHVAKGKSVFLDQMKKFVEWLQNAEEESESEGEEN
Chain of UniProt Q9Y587 (Q9Y587 whole entry, looked up): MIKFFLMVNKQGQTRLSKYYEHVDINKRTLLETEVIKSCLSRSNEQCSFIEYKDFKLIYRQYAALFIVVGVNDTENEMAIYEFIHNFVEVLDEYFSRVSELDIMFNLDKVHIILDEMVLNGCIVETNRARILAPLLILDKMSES
Chain of UniProt P52895 (P52895 whole entry, looked up): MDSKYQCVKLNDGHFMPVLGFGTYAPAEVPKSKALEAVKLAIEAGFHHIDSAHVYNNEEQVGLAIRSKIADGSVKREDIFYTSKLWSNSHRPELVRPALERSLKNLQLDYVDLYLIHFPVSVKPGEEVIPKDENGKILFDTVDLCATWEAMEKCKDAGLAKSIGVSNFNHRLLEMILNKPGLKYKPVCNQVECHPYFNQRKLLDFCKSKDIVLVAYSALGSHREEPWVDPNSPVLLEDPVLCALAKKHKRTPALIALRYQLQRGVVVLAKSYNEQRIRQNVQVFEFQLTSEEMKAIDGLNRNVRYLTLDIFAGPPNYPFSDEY
Chain of UniProt Q9UBL3 (Q9UBL3 whole entry, looked up): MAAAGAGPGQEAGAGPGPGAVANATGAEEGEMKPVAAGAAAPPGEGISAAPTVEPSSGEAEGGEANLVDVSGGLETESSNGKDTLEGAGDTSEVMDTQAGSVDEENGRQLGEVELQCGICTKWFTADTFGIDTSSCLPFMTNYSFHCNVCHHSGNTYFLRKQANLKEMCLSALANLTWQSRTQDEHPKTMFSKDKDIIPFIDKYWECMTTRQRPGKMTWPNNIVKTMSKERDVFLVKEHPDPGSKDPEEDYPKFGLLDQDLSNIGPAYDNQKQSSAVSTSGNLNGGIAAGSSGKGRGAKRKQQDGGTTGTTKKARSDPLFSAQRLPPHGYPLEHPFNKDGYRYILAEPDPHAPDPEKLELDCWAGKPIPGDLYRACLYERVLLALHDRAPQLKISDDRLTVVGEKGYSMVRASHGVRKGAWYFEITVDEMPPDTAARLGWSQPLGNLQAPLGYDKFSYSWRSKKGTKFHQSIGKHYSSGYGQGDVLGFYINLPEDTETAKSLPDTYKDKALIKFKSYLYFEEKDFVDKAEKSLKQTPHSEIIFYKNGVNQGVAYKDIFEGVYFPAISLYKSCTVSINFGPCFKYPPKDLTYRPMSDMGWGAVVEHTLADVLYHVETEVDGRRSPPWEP
Chain of UniProt O15254 (O15254 whole entry, looked up): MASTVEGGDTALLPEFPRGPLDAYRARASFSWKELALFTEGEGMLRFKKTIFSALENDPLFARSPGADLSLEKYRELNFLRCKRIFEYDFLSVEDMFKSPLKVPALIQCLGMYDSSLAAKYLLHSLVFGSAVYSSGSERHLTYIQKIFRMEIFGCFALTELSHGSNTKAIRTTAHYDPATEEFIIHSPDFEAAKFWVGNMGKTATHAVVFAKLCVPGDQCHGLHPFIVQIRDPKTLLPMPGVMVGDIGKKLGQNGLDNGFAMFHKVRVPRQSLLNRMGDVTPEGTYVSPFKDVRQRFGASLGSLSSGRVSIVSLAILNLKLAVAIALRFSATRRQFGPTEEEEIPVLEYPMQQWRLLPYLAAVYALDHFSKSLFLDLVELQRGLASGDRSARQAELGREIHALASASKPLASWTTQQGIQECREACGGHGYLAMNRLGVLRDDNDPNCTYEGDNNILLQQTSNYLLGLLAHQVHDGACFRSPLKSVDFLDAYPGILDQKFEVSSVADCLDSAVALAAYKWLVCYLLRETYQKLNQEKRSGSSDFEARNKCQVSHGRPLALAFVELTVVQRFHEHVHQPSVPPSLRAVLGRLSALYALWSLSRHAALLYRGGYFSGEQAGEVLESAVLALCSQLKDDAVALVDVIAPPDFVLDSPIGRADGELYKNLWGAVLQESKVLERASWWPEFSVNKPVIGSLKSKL
Chain of UniProt Q8WUW1 (Q8WUW1 whole entry, looked up): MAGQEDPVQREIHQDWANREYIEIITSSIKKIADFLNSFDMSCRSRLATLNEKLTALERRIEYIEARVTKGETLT
Chain of UniProt Q92934 (Q92934 whole entry, looked up): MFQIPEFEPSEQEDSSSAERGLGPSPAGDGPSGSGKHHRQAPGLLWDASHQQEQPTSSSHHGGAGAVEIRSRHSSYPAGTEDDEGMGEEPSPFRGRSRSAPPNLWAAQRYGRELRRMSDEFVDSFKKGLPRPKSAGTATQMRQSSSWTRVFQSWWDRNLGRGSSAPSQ

Target	log2 fold change [1]	log2 fold change [2]	log2 fold change [3]	log2 fold change [4]	log2 fold change (entinostat)	log2 fold change (vorinostat)	log2 fold change (citarinostat)	log2 fold change (silmitasertib)	log2 fold change [5]	log2 fold change [6]	log2 fold change (entospletinib)
ATP11A (UniProt P98196)	-0.034	0.065	-0.001	-0.054	-0.025	-0.08	-0.154	0.065	-0.024	-0.32 (active)	0.158
ADAMTS5 (UniProt Q9UNA0)	0.026	-0.065	0.074	-0.071	-0.08	0.056	0.074	-0.064		0.051	-0.145
AFG1L (UniProt Q8WV93)	-0.021	0.008	0.019	-0.178	0.095		-0.004	0.009	-0.009	-0.057	-0.029
ARHGAP4 isoform 2 (UniProt P98171)	0.197	-0.079	0.021	-0.036	0.081		0.047	-0.043		-0.097	0.003
BDH2 (UniProt Q9BUT1)	-0.091	-0.086	-0.042	0.009	0.025	-0.03		0.076			
ALG3 (UniProt Q92685)	-0.039	-0.037	-0.006	0.045	0.172	-0.046	-0.051	0.034	-0.055	-0.027	0.049
ARFIP1 (UniProt P53367)	0.116	-0.002	-0.162	0.062	0.079	0.031	0.121	-0.011	-0.042	-0.048	-0.109
ASS1 (UniProt P00966)	-0.054	-0.184	-0.087	0.026	0.096	-0.052	-0.037	0.02	-0.013	0.013	0.096
ATF7 isoform 6 (UniProt P17544)	-0.113	0.138	-0.123	0.268	-0.045			0.067	-0.044		
BUB1B isoform 3 (UniProt O60566)	0	-0.135	-0.113	-0.039	0.068	0.124	0.02	0.111	0.026	0	-0.016
AP2M1 (UniProt C9JTK4)	-0.07	-0.149	-0.111	-0.261	0.043		-0.132	0.116	-0.267	0.024	0.047
AK6 (UniProt Q9Y3D8)	-0.034	-0.072	-0.043	-0.138	0.145	0.074	0.103	0.058	-0.051	-0.009	-0.048
AKAP8 (UniProt O43823)	-0.043	-0.037	0.023	-0.012	-0.024	0.01	0.002	-0.13	-0.1	-0.043	-0.018
BAD (UniProt Q92934)	-0.243	0.033	0.101	-0.018	-0.122	0.011	-0.064	-0.071	0.131	-0.072	-0.014
BZW2 (UniProt Q9Y6E2)	0.019	-0.055	-0.225	-0.066	0.047	-0.003	0.044	-0.001	-0.044	-0.069	0.002
AP4S1 (UniProt Q9Y587)	-0.014	0.039	-0.11	0.019	0.062		0.054	-0.005	-0.092	0.015	0.039
ACOX3 (UniProt O15254)	-0.084	0.004	-0.09	0.16	0.071		0.287	-0.302	-0.022	-0.016	0.056
APH1A (UniProt Q96BI3)	-0.048	-0.201	-0.075	0.303 (active)	0.014	-0.024	0.055	0.006		0.085	-0.084
BRK1 isoform 2 (UniProt Q8WUW1)	-0.071	0.033	-0.019	0.065	0.079	-0.06	0.031	-0.063	-0.16	-0.078	0.047
APOBEC3G (UniProt Q9HC16)	0.046	0.149	0.061	-0.027	0.026		0.125	0.116	0.202	-0.013	0.126
AKAP8L (UniProt Q9ULX6)	-0.006	0.153	-0.063	-0.098	0.01	0.088	0.124	-0.012	-0.236	-0.067	0.171
ATP2A3 isoform 2 (UniProt Q93084)	-0.008	0.007	-0.096	-0.072	0.035	-0.018	0.019	0.068	-0.069	-0.05	-0.036
ACSM3 (UniProt Q53FZ2)	0.017	0	0.021	-0.125	0.009	0.122	0.122	0.06	-0.134	-0.094	-0.004
ATP6V0A1 isoform 3 (UniProt Q93050)	-0.051	-0.207	-0.184	0.008	0.083	0.062	0.109	0.102	0.019	-0.112	0.079
BRD3 (UniProt Q15059)	0.008	-0.026	0.017	0.119	-0.123	-0.663 (active)	-0.567 (active)	0.061		-0.002	0.033
AKR1C2 (UniProt P52895)	0.133	-0.092	0.206	-0.006	-0.129	0.012	0.018	0.257	0.079	-0.076	0.071
ANK2 (UniProt Q01484)	-0.146	-0.196	-0.183	-0.16	0.001	0.134	-0.104	-0.004		-0.019	0.016
AMFR (UniProt Q9UKV5)	-0.024	-0.128	-0.115	-0.075	0.051	0.055	0.012	0.07	-0.032	0.021	-0.059
ASH2L (UniProt Q9UBL3)	-0.025	-0.075	0.002	-0.074	0.025	0.013	0.044	0.08	-0.064	-0.05	-0.02
